From PubChem
Shown are actives, neighbours in structure and some others; about 5.5% of the full set was active somewhere.
Giardia kill: Small Molecules that selectively kill Giardia lamblia: qHTS; Giardia lamblia trophozoite viability; 0.15% of 340,000 active; activity change, % at 7.66 µM, hits read low; AID 540267, 2011; in the data active = activity change below about -80%; inconclusive = between about -30% and that limit;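 also: parasites exposed to compound for two days anaerobically before the ATP read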
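Compounds were tested on trophozoites seeded at 100 cells/well and held 48 hrs at 37 deg C anaerobically. An ATP-based luminescent kit measured the remaining live cells.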
ELG1 repair inh: qHTS screen for small molecules that inhibit ELG1-dependent DNA repair in human embryonic kidney (HEK293T) cells expressing luciferase-tagged ELG1; Potency, µM (titrated, usually from 46.1 µM), usual class: inhibitors; 2.3% of 330,000 active; AID 504467, 2011; HEK293T ELG1-luciferase reporter, luminescence, 16 h; DNA damage induced by 5-fluorouridine; also: nearly all actives have a fitted effect of over 55% in size
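In this reporter screen, reduction of luminescence relative to DMSO vehicle indicated activity. Compounds and 5-fluorouridine were added together to 2,000 cells per well, incubated for 16 hr at 37 °C, then developed with ONE-Glo.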
Sfp inh: qHTS Assay for Inhibitors of Bacillus subtilis Sfp phosphopantetheinyl transferase (PPTase); 4'-phosphopantetheinyl transferase ffp (Bacillus subtilis), Q9F4F7; Biochemical Sfp PPTase activity, qHTS; Potency, µM, most hits filed as inhibitors; 3.5% of 310,000 active; AID 1490, 2009;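 also: the enzyme is Sfp with the accession as filed and its product quenches rhodamine fluorescence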
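Step 1, compound plus 15 nM Sfp-PPTase, 15 min, room temperature. Step 2, add rhodamine-CoA (5 uM) and BHQ-2-YbbR (12.5 uM). Step 3, read 525/598 nm fluorescence at 0 and 30 min.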
FBPA coupling cs: qHTS Assay for Inhibitors of Fructose-1,6-bisphosphate Aldolase from Giardia Lamblia: Coupling assay counterscreen; 0.67% of 290,000 active; activity change, negative = inhibition, % at 58.2 µM, hits read low; coupling enzyme system counterscreen, AmpLite Red fluorescence; in the data active = activity change below about -30%
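Counterscreen of the coupled detection system alone, without aldolase: glyceraldehyde-3-phosphate coupling enzymes plus AmpLite Red readout. Compounds at 57.5 uM final, 10 min RT preincubation, 20 min RT reaction, fluorescence 525/598 nm.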
Each line names hits and unclear results; the compound was inactive in the other large screens; ! = not active in a repeat. Unless noted, calls follow the shape of the dose curve; as a rule, active = well fitted curve in the direction sought with a large enough effect; inconclusive = small, poorly fitted or top-dose-only effect, or another doubt; inactive = no such curve, though single readings can be large; an effect the other way counts as inactive or inconclusive.

O=C(O)Cc1cn(-c2ccccc2)nc1-c1ccc(Cl)cc1	Sfp inh 45µM!
CCOC(=O)c1c(C)[nH]c(C)c1S(=O)(=O)N(C)CC(=O)N(C)Cc1ccccc1	none
COc1ccc(OC)c(-c2oc3ccccc3c(=O)c2O)c1	Sfp inh 89µM
Cc1cc(S(=O)(=O)N(Cc2ccc(C(C)C)cc2)CC2CCCO2)ccc1-n1cnnn1 (configuration not stated)	ELG1 repair inh 16µM
Cn1c(OCc2cccnc2)nc2c1c(=O)n(Cc1ccc(Br)cc1)c(=O)n2C	ELG1 repair inh 16µM
CCc1ccc(Nc2cc(C(=O)NCCCN3CCOCC3)c3ccccc3n2)cc1	Sfp inh 35µM
N#C/C(=C\c1cccc(Br)c1)C(=O)N1CCCCC1	ELG1 repair inh inconclusive
Cn1cc(/C=C/C(=O)c2ccccc2)c2ccccc21	ELG1 repair inh inconclusive, Sfp inh 50µM
O=C(NCc1nnc(SCC(=O)N2CCCC2)o1)c1cccc(C(F)(F)F)c1	none (no result: FBPA coupling cs)
O=C(CNS(=O)(=O)c1cccc2nsnc12)NCCc1ccccc1	none
O=C(O)CCc1ccc(-c2cccs2)n1NC(=O)c1ccc(Cl)cc1	Sfp inh 25µM
Cn1cccc1C(=O)N1CCC[C@@]2(CCN(c3ccccc3)C2)C1	none (no result: Giardia kill, ELG1 repair inh)
O=C(NNc1nc2c(F)cccc2s1)c1cc(=O)c2ccccc2o1	ELG1 repair inh inconclusive
Cc1cnc(C(=O)Nc2nnc(C)s2)cn1	ELG1 repair inh inconclusive, Sfp inh 79.4µM
Cc1nc(S/C(=C/c2ccc(-c3ccc(C(=O)O)cc3)o2)C(=O)O)n[nH]1	Sfp inh 14µM
COC(=O)c1ccccc1N(C)S(=O)(=O)c1cc2c3c(c1)CCC(=O)N3CCC2	none (no result: Sfp inh, FBPA coupling cs)
CCOC(=O)N1CCN(C(=O)CCc2ccc(S(=O)(=O)NCCc3ccccc3)cc2)CC1	ELG1 repair inh 15µM
O=C1/C(=C/c2cccnc2)Oc2cc(OS(=O)(=O)c3ccccc3)ccc21	none
O=c1cc(-c2ccccc2O)oc2cc(O)ccc12	none (no result: Giardia kill, ELG1 repair inh)
CCOC(CCn1c(SCc2ccc([N+](=O)[O-])cc2)nc2ccccc2c1=O)OCC	ELG1 repair inh 15µM
Nc1nonc1NN=C1CCCCC1	ELG1 repair inh inconclusive, Sfp inh 79µM
COc1ccccc1NC(=O)N(Cc1ccco1)Cc1cc2cc(C)cc(C)c2[nH]c1=O	ELG1 repair inh 18µM
O=S(=O)(c1ccc(SCc2ccccc2F)nc1)N1CCCC1	ELG1 repair inh inconclusive (no result: Sfp inh, FBPA coupling cs)
CCOC(=O)C1=C(O)c2ccccc2C(=O)/C1=C\c1ccc(CC)cc1	Sfp inh 2µM, FBPA coupling cs -47.6
O=c1c2ccccc2c(-c2n[nH]c(=S)o2)nn1Cc1ccccc1	Sfp inh 79.4µM
O=C(C[C@H]1C/C=C\CCC(=O)OC[C@H]2CCCN2C1=O)NCCO	none (no result: Sfp inh, FBPA coupling cs)
CC(=O)Nc1cccc(NC(=O)Cc2ccc3ccccc3c2)c1	none
Cc1ccc(C)c(OCCn2cc(/C=C(\C#N)C(=O)NCc3cccs3)c3ccccc32)c1	ELG1 repair inh 5.8µM
Cc1o[nH]c(=O)c1CC[C@H](N)C(=O)O	Sfp inh 79µM (no result: Giardia kill, ELG1 repair inh)
CC(C)C(=O)N1CCN(c2ccc(NC(=O)c3ccc([N+](=O)[O-])o3)cc2Cl)CC1	Giardia kill -88
COc1ccc2[nH]c(=O)c(CNc3ccccc3)cc2c1	ELG1 repair inh inconclusive, Sfp inh 50µM, FBPA coupling cs -35
O=C(Nn1c(O)c(C=C2N=c3ccccc3=N2)sc1=S)c1ccccc1	none
COC(=O)c1nc(NC(C)=O)n[nH]1	none (no result: Giardia kill)
O=C(CCc1ccccc1)Nc1nc2c(F)cc(F)cc2s1	ELG1 repair inh inconclusive, Sfp inh 35.5µM
CCc1ccc2[nH]c(=O)c(CN(Cc3ccco3)C(=S)NCC3CCCO3)cc2c1 (configuration not stated)	none
O=C1/C(=C/c2cccnc2)Oc2cc(OS(=O)(=O)c3ccc(Cl)cc3)ccc21	ELG1 repair inh 15µM
CCCCNC(=O)CSc1nnc(-c2cccc(S(=O)(=O)N3CCOCC3)c2)o1	none (no result: Sfp inh, FBPA coupling cs)
Cc1ccc(C)c(-c2ccc(C(=O)O)o2)c1	Sfp inh 112µM (no result: Giardia kill, ELG1 repair inh)
N[C@H](C(=O)O)c1cc(O)cc(O)c1	Sfp inh 45µM! (no result: Giardia kill, ELG1 repair inh)
CN(C)c1ccc(CNC(=O)[C@@]2(C)C=C[C@@H](Cc3ccccc3)N2C)cc1	none (no result: Giardia kill, ELG1 repair inh)
COc1ccc2c(C#N)c3ccccn3c2c1	ELG1 repair inh inconclusive, FBPA coupling cs -37
N#CCc1c(C#N)c(N)nc(N2CCN(S(=O)(=O)c3ccccc3)CC2)c1C#N	ELG1 repair inh 9.2µM
COc1ccccc1CN1CCN(Cc2ccco2)CC1	Sfp inh inconclusive
COc1cc2c(cc1NC(=O)CSc1ccccn1)oc1ccccc12	Sfp inh 45µM
Cc1nnc(N/N=C/c2cccc(C(F)(F)F)c2)n1N	none
COc1cc(/C=N/NC(N)=S)cc(Br)c1OCc1ccccc1F	ELG1 repair inh 23µM
O=c1ccc2c(-c3ccccc3)c3ccc(O)cc3oc-2c1	Sfp inh 32µM
CCOC(=O)C1=C(CSc2nc3c(cc2C#N)CN(C)CC3)OC(N)=C(C#N)C1c1ccc(F)cc1 (configuration not stated)	Sfp inh 56µM
COC(=O)c1ccc(CSc2nc3scc(-c4cccs4)c3c(=O)[nH]2)o1	Sfp inh 56µM
CCOc1ccccc1Nc1nnc(SCC(=O)Nc2cccc(S(=O)(=O)NC3=NCCCCC3)c2)s1	ELG1 repair inh 18µM, Sfp inh inconclusive
COc1ccc([N+](=O)[O-])cc1NC(=S)Nc1ccccc1	Sfp inh inconclusive
N#CCc1c(C#N)c(N)nc(N2CCN(C=O)CC2)c1C#N	none
Cc1ccc(C(=O)Nc2cccc(C(=O)NC3CCCC3)c2)cc1	none (no result: FBPA coupling cs)
CC(=O)C1=C(C)NC(SCC(=O)c2ccc(F)cc2)=C(C#N)C1c1ccco1 (configuration not stated)	ELG1 repair inh inconclusive, Sfp inh inconclusive
CN1C(=O)[C@H](Cc2ccc([N+](=O)[O-])cc2)NC1=S	none
CCn1c(=S)[nH]c2sc3c(c2c1=O)CCCC3	none
CCOC(=O)CNC(=O)Cn1cnc2c(nnn2-c2cccc(OC)c2)c1=O	none
COC(=O)C1=C(C)NC(C)=C(C(=O)OCC2CCCO2)C1c1cccc(Cl)c1 (configuration not stated)	none (no result: FBPA coupling cs)
CC(=O)c1cccc(NC(=O)CCS(=O)(=O)c2cccc3nsnc23)c1	Sfp inh 56µM
